Reference: PubChem BioAssay (NCI)
About 83,000 compounds went through this panel and 20% of them were active in at least one assay; those are over-represented in the sample as a whole.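 How to read the values: 0–100, growth inhibition (40 = 60% inhibited); 0, no net growth; -100 to 0, cell death (-40 = 40% of starting cells died; -100 = all dead).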 The source made the active and inactive calls. Rule for the calls: active = growth percent below 10; inactive = the rest.

Tests used:
Test in all cases: NCI-60 one-dose screen, 48 h (100 = growth as untreated, 0 = no growth, -100 = all killed)
Settings in all cases: 10 µM unless noted
HCT-15 colon = system: HCT-15 colon
HT29 colon = system: HT29 colon
SNB-75 CNS = system: SNB-75 CNS
SNB-19 CNS = system: SNB-19 CNS
U251 CNS = system: U251 CNS
PC-3 prostate = system: PC-3 prostate
SK-MEL-5 melanoma = system: SK-MEL-5 melanoma
UACC-62 melanoma = system: UACC-62 melanoma
LOX IMVI melanoma = system: LOX IMVI melanoma
SK-MEL-28 melanoma = system: SK-MEL-28 melanoma

Row | SMILES | growth (HCT-15 colon) | growth (HT29 colon) | growth (SNB-75 CNS) | growth (SNB-19 CNS) | growth (U251 CNS) | growth (PC-3 prostate) | growth (SK-MEL-5 melanoma) | growth (UACC-62 melanoma) | growth (LOX IMVI melanoma) | growth (SK-MEL-28 melanoma)
1 | O=c1cc(C2NCCc3c2[nH]c2ccccc32)c2c(ccc3ccccc32)o1 (stereo not given) | 44.5% (inactive) | 56.2% (inactive) | 51.6% (inactive) | 88.3% (inactive) | 66.1% (inactive) | 56% (inactive) | 76.4% (inactive) | 48.7% (inactive) | 36.8% (inactive) | 92.7% (inactive)
2 | Cc1cc(Nc2nc(-c3ccncc3)nc3ccccc23)n[nH]1 | 44.2% (inactive) | 61.3% (inactive) | -23.4% (active) | 95% (inactive) | 115% (inactive) | 61% (inactive) | 89.1% (inactive) | 55.3% (inactive) | 62.7% (inactive) | 69.1% (inactive)
3 | O=C1c2ccccc2C(=O)c2c1oc1oc3c(c(=O)c21)c(=O)n(-c1ccccc1)c1ccccc31 | 66.6% (inactive) | 84.2% (inactive) | 31.8% (inactive) | 27.9% (inactive) | 21.1% (inactive) | 34.2% (inactive) | 17.7% (inactive) | 13.2% (inactive) | 43% (inactive) | 39.4% (inactive)
4 | COc1cc(CNC(=O)CCSc2nc3ccccc3c(=O)n2Cc2cc(OC)c(OC)c(OC)c2)cc(OC)c1OC | 17.7% (inactive) | 12.9% (inactive) | 17.9% (inactive) | 56% (inactive) | 38.3% (inactive) | 49.5% (inactive) | 12.6% (inactive) | 36.3% (inactive) | 44.6% (inactive) | 55.8% (inactive)
5 | O=C(O)c1cccc([N+](=O)[O-])c1/C=C/c1ccccc1 | 102% (inactive) | 100% (inactive) | 86.9% (inactive) | 101% (inactive) | 97.4% (inactive) | 124% (inactive) | 103% (inactive) | 107% (inactive) | 96% (inactive) | 105% (inactive)
6 | O=C(Nc1ccc(OCc2nnc(-c3ccc(Cl)cc3)o2)c(F)c1)Nc1ccc(Cl)c(Cl)c1 | 48.4% (inactive) | 32.8% (inactive) | 6.81% (active) | 71.8% (inactive) | 46.8% (inactive) | 44.4% (inactive) | 75.6% (inactive) | 60.9% (inactive) | 24.5% (inactive) | 61.5% (inactive)
7 | COc1cc(NC(=O)c2cc3ccccc3nc2Nc2ccc(F)cc2)cc(OC)c1OC | 31.8% (inactive) | 69.3% (inactive) | 60.7% (inactive) | 61.1% (inactive) | 35.3% (inactive) | 13.2% (inactive) | -13.8% (active) | 37.5% (inactive) | 32.6% (inactive) | 54.2% (inactive)
8 | c1ccc([P+](CCC[P+](c2ccccc2)(c2ccccc2)c2ccccc2)(c2ccccc2)c2ccccc2)cc1 | 101% (inactive) | 66.9% (inactive) | 54% (inactive) | 64.4% (inactive) | 40% (inactive) | 38% (inactive) | 75.1% (inactive) | 62.5% (inactive) | 86.6% (inactive) | 75.1% (inactive)
9 | CCOC(=O)CC(C#N)(CC(=O)OCC)C(=O)OCC | 99.4% (inactive) | 125% (inactive) | 89.7% (inactive) | 111% (inactive) | 94.8% (inactive) | 89.2% (inactive) | 98% (inactive) | 97.7% (inactive) | 103% (inactive) | 98% (inactive)
10 | Clc1nc(-c2cccnc2)nc2sc3c(c12)CCCCCC3 | 98.9% (inactive) | 100% (inactive) | 91.3% (inactive) | 96.2% (inactive) | 91.3% (inactive) | 94.7% (inactive) | 96.8% (inactive) | 91.3% (inactive) | 100% (inactive) | 104% (inactive)
11 | CCC(=O)Nc1ccccc1C#C/C=C\C#Cc1ccccc1SC | 43.9% (inactive) | 29.6% (inactive) | 60.6% (inactive) | 79.3% (inactive) | 48.9% (inactive) | 51.9% (inactive) | 23.8% (inactive) | 40.1% (inactive) | 57.9% (inactive) | 81.2% (inactive)
